Results: article PMC7862700, “An all-to-all approach to the identification of sequence-specific readers for epigenetic DNA modifications on cytosine”

Tests used:
Experiment in all cases: DAPPL (digital affinity profiling via proximity ligation, sequencing); 10 mM Tris-HCl pH 7.5, 50 mM NaCl, 1 mM DTT, 4% glycerol, room temperature, 30 min; GST-TFs on glutathione beads, 16-mer random dsDNA library, 0.1% formaldehyde crosslink after washing; high values mean tight binding
Conditions in all cases: protein: recombinant; tags: N-terminal GST; dsDNA, one strand shown
[1] = molecular target: T1, ERF (Homo sapiens, UniProt P50548 1-548)
T1 sequence: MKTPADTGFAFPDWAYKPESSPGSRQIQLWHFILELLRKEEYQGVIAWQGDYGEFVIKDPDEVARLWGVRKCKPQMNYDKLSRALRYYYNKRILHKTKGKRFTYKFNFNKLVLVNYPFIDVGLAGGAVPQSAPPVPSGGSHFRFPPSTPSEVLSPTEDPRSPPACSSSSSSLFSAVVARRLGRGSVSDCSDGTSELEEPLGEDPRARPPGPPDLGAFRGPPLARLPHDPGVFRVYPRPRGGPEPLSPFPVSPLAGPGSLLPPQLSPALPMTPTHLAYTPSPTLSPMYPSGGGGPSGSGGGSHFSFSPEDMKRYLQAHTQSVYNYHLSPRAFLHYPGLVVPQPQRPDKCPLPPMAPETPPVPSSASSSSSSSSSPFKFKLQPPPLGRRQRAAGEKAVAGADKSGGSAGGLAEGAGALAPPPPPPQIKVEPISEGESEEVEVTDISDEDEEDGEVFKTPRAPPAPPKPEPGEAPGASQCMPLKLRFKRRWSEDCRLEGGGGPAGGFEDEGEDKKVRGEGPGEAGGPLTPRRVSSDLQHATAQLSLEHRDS
How it was run: (§1)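 In yeast, human transcription factors were expressed with a GST fusion, then pulled down on glutathione beads and given DNA barcodes. Pooled with a tag-only sample, they were exposed to 200 nmole of a 16-mer random double-stranded DNA library (Tris/NaCl/DTT/glycerol buffer, room temperature, 30 min), washed, crosslinked with 0.1% formaldehyde, proximity-ligated using BsaI/T4 ligase for 1 h at 37 °C, PCR-amplified and read on an Illumina NextSeq500. Each hexamer's frequency of reads for a factor, divided by the matching frequency for the tag-only sample, gives the binding signal.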

[2] = molecular target: T2, ETV3L (Homo sapiens, UniProt Q6ZN32 1-361)
T2 sequence: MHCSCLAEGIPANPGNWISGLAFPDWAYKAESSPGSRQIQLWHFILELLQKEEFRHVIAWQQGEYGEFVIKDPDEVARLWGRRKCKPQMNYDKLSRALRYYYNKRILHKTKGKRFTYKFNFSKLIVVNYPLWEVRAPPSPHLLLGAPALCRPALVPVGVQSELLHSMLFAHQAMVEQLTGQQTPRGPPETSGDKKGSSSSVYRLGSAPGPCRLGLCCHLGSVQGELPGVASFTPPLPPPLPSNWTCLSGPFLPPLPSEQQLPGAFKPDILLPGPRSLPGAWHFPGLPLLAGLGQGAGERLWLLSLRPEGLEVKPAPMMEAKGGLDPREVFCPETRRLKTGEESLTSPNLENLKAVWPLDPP
How it was run: as §1

[3] = molecular target: T3, ETS2 (Homo sapiens, UniProt P15036 1-469)
T3 sequence: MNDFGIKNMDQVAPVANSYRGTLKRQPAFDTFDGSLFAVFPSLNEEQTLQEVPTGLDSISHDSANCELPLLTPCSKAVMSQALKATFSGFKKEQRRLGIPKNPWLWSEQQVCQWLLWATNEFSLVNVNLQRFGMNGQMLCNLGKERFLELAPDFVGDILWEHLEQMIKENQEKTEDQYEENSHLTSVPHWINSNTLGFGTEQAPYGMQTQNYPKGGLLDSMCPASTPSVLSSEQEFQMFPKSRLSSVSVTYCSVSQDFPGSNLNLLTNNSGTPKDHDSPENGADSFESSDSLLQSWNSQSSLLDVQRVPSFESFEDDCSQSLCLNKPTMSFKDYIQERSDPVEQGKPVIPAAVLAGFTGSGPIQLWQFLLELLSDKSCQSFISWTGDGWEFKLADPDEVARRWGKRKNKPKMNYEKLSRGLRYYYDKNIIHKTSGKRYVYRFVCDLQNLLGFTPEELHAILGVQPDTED
How it was run: as §1

[4] = molecular target: T4, SPDEF (Homo sapiens, UniProt O95238 1-335)
T4 sequence: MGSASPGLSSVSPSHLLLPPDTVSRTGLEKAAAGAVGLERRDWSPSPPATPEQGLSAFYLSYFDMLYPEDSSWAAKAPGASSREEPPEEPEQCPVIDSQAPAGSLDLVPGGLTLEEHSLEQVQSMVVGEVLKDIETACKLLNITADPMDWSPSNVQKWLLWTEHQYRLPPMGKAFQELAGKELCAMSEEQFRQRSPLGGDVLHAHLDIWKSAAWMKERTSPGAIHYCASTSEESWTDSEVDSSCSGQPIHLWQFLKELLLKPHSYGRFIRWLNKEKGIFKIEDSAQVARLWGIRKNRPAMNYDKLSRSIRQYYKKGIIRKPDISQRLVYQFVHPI
How it was run: as §1

[5] = molecular target: T5, ETV7 (Homo sapiens, UniProt Q9Y603 1-341)
T5 sequence: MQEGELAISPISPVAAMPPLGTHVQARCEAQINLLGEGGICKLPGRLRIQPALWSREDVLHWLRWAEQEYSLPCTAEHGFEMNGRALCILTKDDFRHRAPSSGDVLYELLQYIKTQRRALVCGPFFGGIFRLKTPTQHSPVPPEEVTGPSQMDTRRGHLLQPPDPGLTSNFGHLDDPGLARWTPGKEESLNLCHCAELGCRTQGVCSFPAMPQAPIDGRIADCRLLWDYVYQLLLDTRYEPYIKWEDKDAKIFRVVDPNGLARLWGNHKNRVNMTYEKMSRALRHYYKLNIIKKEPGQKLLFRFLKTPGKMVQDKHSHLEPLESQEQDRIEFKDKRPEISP
How it was run: as §1

[6] = molecular target: T6, ELF5 (Homo sapiens, UniProt Q9UKW6-2 1-255)
T6 sequence: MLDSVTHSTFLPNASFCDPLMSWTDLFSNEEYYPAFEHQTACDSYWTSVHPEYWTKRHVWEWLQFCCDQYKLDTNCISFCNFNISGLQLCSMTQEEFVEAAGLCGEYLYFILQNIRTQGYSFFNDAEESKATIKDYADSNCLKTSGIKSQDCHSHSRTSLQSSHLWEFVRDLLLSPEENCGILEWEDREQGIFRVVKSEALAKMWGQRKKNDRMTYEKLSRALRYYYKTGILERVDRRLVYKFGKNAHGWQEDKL
How it was run: as §1

[7] = molecular target: T7, ETV3 (Homo sapiens, UniProt P41162-2 1-143)
T7 sequence: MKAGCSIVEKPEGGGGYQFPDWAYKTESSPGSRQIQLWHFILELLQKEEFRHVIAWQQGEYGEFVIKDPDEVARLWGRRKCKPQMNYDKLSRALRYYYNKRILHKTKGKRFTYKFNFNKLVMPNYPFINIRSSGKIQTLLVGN
How it was run: as §1

[8] = molecular target: ETV6 (Homo sapiens, UniProt P41212 1-452)
ETV6, sequence (P41212 whole entry): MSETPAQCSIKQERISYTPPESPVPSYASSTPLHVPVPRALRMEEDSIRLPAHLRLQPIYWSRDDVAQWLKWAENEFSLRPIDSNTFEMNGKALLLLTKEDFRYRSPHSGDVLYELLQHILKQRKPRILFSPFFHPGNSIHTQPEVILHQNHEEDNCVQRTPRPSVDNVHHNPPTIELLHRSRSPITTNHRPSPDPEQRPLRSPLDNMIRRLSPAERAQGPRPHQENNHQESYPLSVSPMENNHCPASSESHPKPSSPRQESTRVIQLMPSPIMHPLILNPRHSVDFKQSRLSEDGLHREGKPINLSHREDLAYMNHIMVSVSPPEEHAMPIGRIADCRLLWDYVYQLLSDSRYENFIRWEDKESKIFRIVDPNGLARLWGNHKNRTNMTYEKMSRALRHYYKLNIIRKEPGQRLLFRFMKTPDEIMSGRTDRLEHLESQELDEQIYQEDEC
How it was run: as §1

| Sequence | binding signal [1] | binding signal [2] | binding signal [3] | binding signal [4] | binding signal [5] | binding signal [6] | binding signal [7] | binding signal [8] |
| --- | --- | --- | --- | --- | --- | --- | --- | --- |
| TATGCC | 1.16 fold enrichment (6-mer frequency, TF over GST control) | 1.12 fold enrichment (6-mer frequency, TF over GST control) | 1.21 fold enrichment (6-mer frequency, TF over GST control) | 1.23 fold enrichment (6-mer frequency, TF over GST control) | 1.19 fold enrichment (6-mer frequency, TF over GST control) | 1.14 fold enrichment (6-mer frequency, TF over GST control) | 1.17 fold enrichment (6-mer frequency, TF over GST control) | 1.22 fold enrichment (6-mer frequency, TF over GST control) |
| ACTCCT | 1.45 fold enrichment (6-mer frequency, TF over GST control) | 1.54 fold enrichment (6-mer frequency, TF over GST control) | 1.52 fold enrichment (6-mer frequency, TF over GST control) | 1.42 fold enrichment (6-mer frequency, TF over GST control) | 1.52 fold enrichment (6-mer frequency, TF over GST control) | 1.42 fold enrichment (6-mer frequency, TF over GST control) | 1.43 fold enrichment (6-mer frequency, TF over GST control) | 1.42 fold enrichment (6-mer frequency, TF over GST control) |
| GCAACT | 1.07 fold enrichment (6-mer frequency, TF over GST control) | 1.17 fold enrichment (6-mer frequency, TF over GST control) | 1.16 fold enrichment (6-mer frequency, TF over GST control) | 1.11 fold enrichment (6-mer frequency, TF over GST control) | 1.2 fold enrichment (6-mer frequency, TF over GST control) | 1.18 fold enrichment (6-mer frequency, TF over GST control) | 1.16 fold enrichment (6-mer frequency, TF over GST control) | 1.24 fold enrichment (6-mer frequency, TF over GST control) |
| ACTACA | 1.13 fold enrichment (6-mer frequency, TF over GST control) | 1.22 fold enrichment (6-mer frequency, TF over GST control) | 1.15 fold enrichment (6-mer frequency, TF over GST control) | 1.28 fold enrichment (6-mer frequency, TF over GST control) | 1.11 fold enrichment (6-mer frequency, TF over GST control) | 1.24 fold enrichment (6-mer frequency, TF over GST control) | 1.19 fold enrichment (6-mer frequency, TF over GST control) | 1.19 fold enrichment (6-mer frequency, TF over GST control) |
| CCACTG | 1.22 fold enrichment (6-mer frequency, TF over GST control) | 1.15 fold enrichment (6-mer frequency, TF over GST control) | 1.16 fold enrichment (6-mer frequency, TF over GST control) | 1.14 fold enrichment (6-mer frequency, TF over GST control) | 1.1 fold enrichment (6-mer frequency, TF over GST control) | 1.09 fold enrichment (6-mer frequency, TF over GST control) | 1.15 fold enrichment (6-mer frequency, TF over GST control) | 1.22 fold enrichment (6-mer frequency, TF over GST control) |
| CTCCGC | 1.47 fold enrichment (6-mer frequency, TF over GST control) | 1.56 fold enrichment (6-mer frequency, TF over GST control) | 1.52 fold enrichment (6-mer frequency, TF over GST control) | 1.54 fold enrichment (6-mer frequency, TF over GST control) | 1.31 fold enrichment (6-mer frequency, TF over GST control) | 1.48 fold enrichment (6-mer frequency, TF over GST control) | 1.59 fold enrichment (6-mer frequency, TF over GST control) | 1.44 fold enrichment (6-mer frequency, TF over GST control) |
| ATATGT | 1.25 fold enrichment (6-mer frequency, TF over GST control) | 1.17 fold enrichment (6-mer frequency, TF over GST control) | 1.19 fold enrichment (6-mer frequency, TF over GST control) | 1.13 fold enrichment (6-mer frequency, TF over GST control) | 1.16 fold enrichment (6-mer frequency, TF over GST control) | 1.13 fold enrichment (6-mer frequency, TF over GST control) | 1.1 fold enrichment (6-mer frequency, TF over GST control) | 1.07 fold enrichment (6-mer frequency, TF over GST control) |
| TGGAAA | 1.08 fold enrichment (6-mer frequency, TF over GST control) | 1.2 fold enrichment (6-mer frequency, TF over GST control) | 1.1 fold enrichment (6-mer frequency, TF over GST control) | 1.04 fold enrichment (6-mer frequency, TF over GST control) | 1.19 fold enrichment (6-mer frequency, TF over GST control) | 1.12 fold enrichment (6-mer frequency, TF over GST control) | 1.08 fold enrichment (6-mer frequency, TF over GST control) | 1.23 fold enrichment (6-mer frequency, TF over GST control) |
| GTTCAT | 1.11 fold enrichment (6-mer frequency, TF over GST control) | 1.16 fold enrichment (6-mer frequency, TF over GST control) | 1.16 fold enrichment (6-mer frequency, TF over GST control) | 1.18 fold enrichment (6-mer frequency, TF over GST control) | 1.05 fold enrichment (6-mer frequency, TF over GST control) | 1.1 fold enrichment (6-mer frequency, TF over GST control) | 1.1 fold enrichment (6-mer frequency, TF over GST control) | 1.17 fold enrichment (6-mer frequency, TF over GST control) |
